# Results published in PubChem BioAssay AID1851 (National Center for Advancing Translational Sciences (NCATS), 2009).
# About 5,700 (36%) of roughly 16,000 compounds were called active. Roughly 24% stayed inconclusive and do not appear here. The list shows a part of the results. Unmarked numbers belong to inactive results. The call rests on the fitted dose curve; in most records, active means well fitted curve in the direction sought with a large enough effect; inconclusive means small, poorly fitted or top-dose-only effect, or effect the other way; inactive means no such curve, though single readings can be large or run the other way.
# Target: Cytochrome P450 1A2 (Homo sapiens) (UniProt P05177)
# Test: Cytochrome panel assay with activity outcomes
# Conditions: recombinant CYP, pro-luciferin dealkylation, luminescence, p450-cyp1a2; series mostly up to 57.1 µM; activity, negative = inhibition: at the top concentration
# On the % scale 0 is the no-effect control and ±100 the full control effect.
# Cytochrome P450 1A2 (Homo sapiens), sequence (P05177 whole entry, looked up): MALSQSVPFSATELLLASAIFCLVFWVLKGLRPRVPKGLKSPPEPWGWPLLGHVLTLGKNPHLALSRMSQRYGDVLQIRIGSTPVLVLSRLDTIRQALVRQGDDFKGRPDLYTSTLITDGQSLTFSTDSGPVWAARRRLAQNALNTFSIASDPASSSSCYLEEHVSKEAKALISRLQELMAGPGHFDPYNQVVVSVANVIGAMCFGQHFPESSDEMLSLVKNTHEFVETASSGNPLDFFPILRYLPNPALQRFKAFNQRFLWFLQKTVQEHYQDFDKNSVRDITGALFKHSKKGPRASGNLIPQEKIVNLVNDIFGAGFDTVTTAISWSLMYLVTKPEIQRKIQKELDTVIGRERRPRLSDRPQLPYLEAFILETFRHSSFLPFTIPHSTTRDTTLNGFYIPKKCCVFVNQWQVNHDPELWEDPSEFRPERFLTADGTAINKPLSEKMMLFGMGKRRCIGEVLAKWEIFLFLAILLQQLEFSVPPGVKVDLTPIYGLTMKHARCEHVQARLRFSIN
Structure (SMILES),AC50,"activity, negative = inhibition"
CCOc1ccc(CNC(=O)C2CC(=O)N(C3CCCC3)C2)cc1OC (stereo unspecified),,-12.7%
Cc1ccc(S(=O)(=O)O/N=C2/CCCc3occc32)cc1,,-10%
O=C1CCN(S(=O)(=O)c2ccccc2)N1,,-16.4%
Cc1cnc(CNc2ncncc2-c2ccc(N(C)C)cc2)cn1,3.16 µM (active),
C#CCCCO/N=C1/[C@H]2O[C@@H]2[C@@H](O)[C@H]2[C@H]1CCn1c(=O)n([C@@H](CC)c3ccccc3)c(=O)n12,,-5% [at 11.4 µM]
COCCn1c(=O)c(C)nc2cnc(Oc3ccc(OC)cc3)nc21,15.8 µM (active),
Oc1ccccc1-c1nnc(-c2ccc(C(F)(F)F)cc2)o1,5.01 µM (active),
O=C1C2C3C=CC(C2C(=O)N1CN1CCOCC1)C1C2C(=O)N(CN4CCOCC4)C(=O)C2C31 (stereo unspecified),,-7.11% [at 11.4 µM]
CCOC(=O)c1c(CC(C)C)csc1NC=O,0.224 µM (active),
CN(Cc1ccco1)c1ccnc(-c2ccoc2)n1,12.6 µM (active),
C[C@@H]1O[C@@H](n2cc(F)c(=O)[nH]c2=O)[C@H](O)[C@@H]1O,,-4.19%
COc1ccc(-c2c(C)oc3c(CN4CCN(CCO)CC4)c(O)ccc3c2=O)cc1OC,,-11.4%
Nc1nonc1-c1nc2ccccc2n1Cc1ccc(F)cc1Cl,0.2 µM (active),
CCc1cccc(N(C)C(N)=Nc2cccc3ccccc23)c1,,-7.54%
COc1ccc(/C=N/N(C(C)=O)c2nc(-c3ccc(C)cc3)cs2)cc1,1.58 µM (active),
COc1cccc(-c2cncnc2NCc2cccs2)c1,1.26 µM (active),
N#C/C(=C\c1ccc(O)c(O)c1)C(=O)Nc1ccccc1,0.501 µM (active),
O=C(O)CN=C1NC2(CCCC2)Cc2ccccc21,,3.63%
COCCn1c(=O)c(-c2cc(F)cc(F)c2)nc2cncnc21,2 µM (active),
Cc1c(/C=N/NC(=O)c2ccc3c(c2)OCO3)cnn1C,14.1 µM (active),
CCc1nnc(NC(=O)c2c(C)nn(-c3ccccc3)c2Cl)s1,7.08 µM (active),
Cc1nc2cnc(Oc3ccccc3)nc2n(C)c1=O,12.6 µM (active),
O=C(NCC1CCCO1)C(c1cccnc1)N(C(=O)Cc1cccs1)c1ccccc1 (stereo unspecified),12.6 µM (active),
Clc1ccc(Cc2nc(-c3cccnc3)no2)cc1,1 µM (active),

Structure (SMILES),AC50,"activity, negative = inhibition"
O=C(NCCCN1CCc2ccccc2C1)C1CCN(S(=O)(=O)N2CCCC2)CC1,,3.7%
CC[C@@H]1OC(=O)[C@H](C)[C@H](O[C@@H]2C[C@](C)(OC)[C@H](O)[C@H](C)O2)[C@H](C)[C@H](O[C@@H]2O[C@@H](C)C[C@@H](N(C)C)[C@@H]2O)[C@](C)(O)C[C@H](C)C(=O)[C@H](C)[C@H](O)[C@]1(C)O,,-3.13% [at 25.6 µM]
CC(=O)NCCNc1nc(-c2ccc(C(=O)N(C)C)cc2)nc2ccccc12,,-16.8%
Cc1sc(NC(=O)C2CCCCC2C(=O)O)c(C(N)=O)c1C (stereo unspecified),,-17.7%
Cc1cc2cc(C)c3nnc(SCC(=O)NCc4ccc5c(c4)OCO5)n3c2cc1C,20 µM (active),
Cc1cccc(N(CC(=O)NC2CCCC2)C(=O)c2cc3cc4cccc(C)c4nc3s2)c1C,,-18.2%
CCCC(=O)n1nc(-c2cccnc2)nc1N,5.01 µM (active),
CC(=O)Nc1ccc(Cc2ccc3[nH]c(=O)cc(C)c3c2)cc1,,-17% [at 11.4 µM]
COc1ccc(C2c3c(ncn(CCN4CCOCC4)c3=N)Oc3ccc4ccccc4c32)cc1OC (stereo unspecified),,-21.2%
CCC(=O)NC(=S)N1CCN(c2ccc([N+](=O)[O-])cc2Cl)CC1,12.6 µM (active),
CN(C)c1ccc(-c2nc(N(C)Cc3ccco3)c3ccccc3n2)cc1,0.631 µM (active),
CC(C)(C)C(=O)NC(Nc1cccc2cccnc12)C(Cl)(Cl)Cl (stereo unspecified),20 µM (active),
N[C@@H](Cc1nn[nH]n1)C(=O)O,,-8.69% [at 11.4 µM]
COc1cccc(Nc2ncc3nc(C)c(=O)n(-c4ccccc4)c3n2)c1,5.01 µM (active),
Cc1cc(C(=O)OCC(=O)NCCC(C)C)c2ccccc2n1,4.47 µM (active),
CC(=O)N(NC(=O)c1ccccc1Cl)C1CC(=O)N(c2ccc(C)cc2)C1=O (stereo unspecified),,5.79%
CCCCNC(=O)NS(=O)(=O)c1ccc(C)cc1,,-9.95% [at 25.6 µM]
O=C(O)C/C(=C\c1ccco1)C(=O)O,,-11.8% [at 2.29 µM]
COc1ccccc1CN1CCC2(CC1)CCN(C(=O)c1c(C)noc1C)CC2,,-17.2%
CC(C)(C)NC(=O)Cn1nnc(-c2ccccc2NC(=O)c2cnccn2)n1,,-21.1%
Cc1cccc(/C=N\Nc2cn[nH]c(=O)c2Cl)c1,5.01 µM (active),
COc1ccc(C(=O)N2CCC3(CCCN(Cc4ccccc4)C3)CC2)cc1,,7.68%
Cc1cc(C)cc(NC(=O)N2CCCC2C(=O)Nc2ccc(-n3cnnn3)c(C)c2)c1 (stereo unspecified),,-14.1%
N#Cc1sc2nc(-c3cccs3)cc(-c3ccc(Cl)cc3)c2c1N,1.26 µM (active),

Structure (SMILES),AC50,"activity, negative = inhibition"
Cc1ccc(C(=O)CNc2nc3c(c(=O)[nH]c(=O)n3C)n2Cc2ccccc2)cc1,,-22.2%
CN(c1ccccc1)c1ccc(/C=c2\s/c(=C(/C#N)C(=O)C(C)(C)C)n(Cc3ccco3)c2=O)cc1,,-45.3%
C/C(CCN1CCc2nc(-c3ccccc3)c(-c3ccccc3)cc2C1)=N\OC[C@@H](O)COCc1ccco1,,-6.41% [at 11.4 µM]
O=C(CSc1nc2ccccc2c(=O)n1NC(=O)Cc1ccccc1)NCc1ccccc1Cl,15.8 µM (active),
COC(=O)C(C)Sc1ccc2nnc(-c3ccc(F)cc3)n2n1 (stereo unspecified),0.794 µM (active),
COc1ccc(Oc2ncc3nc(-c4cccc(C#N)c4)c(=O)n(Cc4cccc(OC)c4)c3n2)cc1,,-8.54%
NCCCc1c(-c2ccccc2)nc(N)[nH]c1=O,,9.63% [at 11.4 µM]
CC(=O)N1CCC[C@@]2(CCN(Cc3nccs3)C2)C1,,-9.06%
Clc1cccc(Nc2ncnc3ccc(Br)cc23)c1,0.562 µM (active),
O=c1c2ccccc2nc2n1CCC2,6.31 µM (active),
CCCCCC/C(C)=C1/SC(=S)NC1=O,2.51 µM (active),
O=C(c1csnn1)N1CCC2(CC1)CCN(c1ccncc1)CC2,,-4.22%
CCSc1nc2c(c(=O)[nH]1)C(c1ccncc1)C(C(=O)OC(C)C)=C(C)N2 (stereo unspecified),15.8 µM (active),
O=c1c(CCc2ccccc2)nc2cncnc2n1-c1ccccc1,15.8 µM (active),
CCc1ccc(N2C(=O)c3ccc4c5c(ccc(c35)C2=O)CC4)cc1,4.47 µM (active),
CC1(C)CC(=O)C(C=NCCN2CCN(C(=S)Nc3ccc(F)cc3)CC2)=C(O)C1,,-8.42%
COc1cccc(Cn2c(=O)c(-c3cccs3)nc3cncnc32)c1,5.01 µM (active),
COc1ccc(C(=O)c2c[nH]c(C(=O)NCc3cccs3)c2)cc1,,-8.62%
O=C(O)c1cc2cc(Cc3cccnc3)ccc2o1,,-13.4%
N=C(N)S[C@H]1c2ccccc2-c2cc([N+](=O)[O-])ccc21,0.158 µM (active),
CC(=O)N1CCC2(CCCN(Cc3nccs3)C2)CC1,,-12.1%
CCN1C(=O)[C@H]2[C@H]3[C@H](O)[C@H](O)C/C(=N/O[C@@H]4O[C@H](COC(C)=O)[C@@H](OC(C)=O)[C@H](OC(C)=O)[C@H]4OC(C)=O)[C@@H]3CC[C@@H]2C1=O,,-2.53% [at 11.4 µM]
O=c1c(-c2cccc(Cl)c2)nc2cncnc2n1Cc1ccccc1,1 µM (active),
O=C(Nc1cccc2cccnc12)[C@@H]1[C@@H](C(=O)O)[C@H]2CC[C@@H]1O2,,-11% [at 11.4 µM]

Structure (SMILES),AC50,"activity, negative = inhibition"
Cc1onc(-c2c(Cl)cccc2Cl)c1C(=O)N1CCc2ccccc2C1,,-17.5%
O=C(CSc1nnc(SCc2cccc3ccccc23)s1)c1ccc2c(c1)OCO2,2.24 µM (active),
Cc1cccc(C)c1NC(=O)COc1cccc(/C=N/NC(=O)C(=O)NCc2ccccc2)c1,,-14.1%
Cn1c(SCC(=O)N2CCN(S(=O)(=O)c3ccccc3)CC2)nc2ccccc21,,-17.9%
O[C@]1(c2ccccc2)c2ccccc2NC2=NCCN21,,-14.8% [at 11.4 µM]
c1ccc2oc(C3=NCCN3)cc2c1,5.01 µM (active),
CCOCCCNC(=O)C1CCN(S(=O)(=O)N2CC(C)CC(C)C2)CC1 (stereo unspecified),,-3.01%
Nc1n[nH]c2ccccc12,,-9.07% [at 2.29 µM]
COc1cccc(Cn2c(=O)cnc3cnc(N(C)C)nc32)c1,6.31 µM (active),
Clc1ccccc1NN(Cc1ccccn1)c1ccccc1Cl,,-22.4% [at 2.29 µM]
CC(C)OC(=O)c1cc2ccccc2oc1=O,0.447 µM (active),
Cc1ccc(Nc2nnc(-c3ccc4c(c3)OCO4)o2)c(C)c1,2.51 µM (active),
O=C(C1CCN(S(=O)(=O)N2CCOCC2)CC1)N1CCN(Cc2ccccc2)CC1,,4.96%
O=C(O)/C=C/C(=O)Nc1ccc(F)cc1F,,20.4%
COc1cccc(N2CCN(C(=S)Nc3cccc(C)c3)CC2)c1,,-14.1%
COCCn1c(=O)c(-c2ccc(F)c(F)c2)nc2cncnc21,0.251 µM (active),
COCCNc1ncncc1-c1c(C)noc1C,,-12.6%
CCSc1nnc(-c2ccc(Cl)cc2)c2ccccc12,7.08 µM (active),
CN(C)c1ccc(-c2ccc3ncnc(N(C)C)c3c2)cc1,0.158 µM (active),
N=C(N)[C@H](N=Nc1ccccc1)C(N)=O,0.794 µM (active),
CO/N=C1/c2cc(OC)ccc2O[C@@H](c2cccc(OC)c2)[C@H]1O,,-7.77% [at 11.4 µM]
NS(=O)(=O)c1ccc(N=Nc2cc3ccccc3c(C(=O)O)c2O)cc1,1 µM (active),
Cc1cc(C(F)(F)F)n2nc(-c3cnn(C)c3C(F)(F)F)c(Cl)c2n1,0.178 µM (active),
CCc1ccc2[nH]c(O)c(N=Nc3nc(-c4ccccc4)cs3)c2c1,10 µM (active),
